# In PubChem BioAssay AID1159580 (chemical genetic matrix, 2015):
# About 2,000 (36%) of roughly 5,500 compounds were called active. Roughly 18% stayed inconclusive and do not appear here. The list shows a part of the results. Unmarked numbers belong to inactive results. Rule as the data show it: active = normalized growth mostly below about 0.91 (no sharp cut-off); inconclusive = no clear call, values can overlap the other calls; inactive = mostly above about 0.92.
# Assay: chemical genetic growth profiling, strain panel (AID 1159580);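 also: tested at 20 µM; growth read once vehicle control cultures reached saturation at 30 °C; 1 = growth at the plate median or of vehicle wells; lower values mean less growth of the strain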
# Settings: S. cerevisiae deletion strains, growth OD
smiles,measurement,setting,value
Cc1ccc(S(=O)(=O)NC(=O)Nc2ccc(Sc3ccccc3)nc2Sc2ccccc2)cc1,normalized growth,"locus YAR019C, strain CDC15, stronger effect = lower value",0.984
same,normalized growth,"locus YBL105C, strain PKC1, stronger effect = lower value",0.967
same,normalized growth,"locus YBR135W, strain CKS1, stronger effect = lower value",0.968
same,normalized growth,"locus YBR136W, strain MEC1, stronger effect = lower value",0.972
same,normalized growth,"locus YBR160W, strain CDC28, stronger effect = lower value",0.969
same,normalized growth,"locus YDL017W, strain CDC7, stronger effect = lower value",0.974
same,normalized growth,"locus YDL028C, strain MPS1, stronger effect = lower value",0.974
same,normalized growth,"locus YDL101C, strain DUN1, stronger effect = lower value",0.983
same,normalized growth,"locus YDL108W, strain KIN28, stronger effect = lower value",0.966
same,normalized growth,"locus YDL132W, strain cdc53, stronger effect = lower value",0.956
same,normalized growth,"locus YDL214C, strain PRR2, stronger effect = lower value",0.927
same,normalized growth,"locus YDR052C, strain DBF4, stronger effect = lower value",0.978
same,normalized growth,"locus YDR054C, strain cdc34, stronger effect = lower value",0.969
same,normalized growth,"locus YDR226W, strain ADK1, stronger effect = lower value",0.977
same,normalized growth,"locus YDR477W, strain SNF1, stronger effect = lower value",0.936
same,normalized growth,"locus YER123W, strain YCK3, stronger effect = lower value",0.976
same,normalized growth,"locus YER133W, strain GLC7, stronger effect = lower value",0.961
same,normalized growth,"locus YFL009W, strain cdc4, stronger effect = lower value",0.957
same,normalized growth,"locus YFL029C, strain CAK1, stronger effect = lower value",0.979
same,normalized growth,"locus YFR003C, strain YPI1, stronger effect = lower value",0.969
same,normalized growth,"locus YFR019W, strain FAB1, stronger effect = lower value",0.993
same,normalized growth,"locus YFR028C, strain CDC14, stronger effect = lower value",0.974
same,normalized growth,"locus YGR040W, strain KSS1, stronger effect = lower value",0.942
same,normalized growth,"locus YGR052W, strain FMP48, stronger effect = lower value",0.982
same,normalized growth,"locus YGR092W, strain DBF2, stronger effect = lower value",0.913
same,normalized growth,"locus YHR030C, strain SLT2, stronger effect = lower value",0.745 (active)
same,normalized growth,"locus YHR079C, strain IRE1, stronger effect = lower value",0.948
same,normalized growth,"locus YHR082C, strain KSP1, stronger effect = lower value",1.03
same,normalized growth,"locus YHR205W, strain SCH9, stronger effect = lower value",0.946
same,normalized growth,"locus YIL147C, strain SLN1, stronger effect = lower value",0.977
same,normalized growth,"locus YJL095W, strain BCK1, stronger effect = lower value",0.933
same,normalized growth,"locus YJL128C, strain PBS2, stronger effect = lower value",0.967
same,normalized growth,"locus YJL157C, strain FAR1, stronger effect = lower value",0.97
same,normalized growth,"locus YJR016C, strain ILV3, stronger effect = lower value",0.98
same,normalized growth,"locus YJR066W, strain TOR1 (second series), stronger effect = lower value",0.967
same,normalized growth,"locus YJR066W, strain TOR1, stronger effect = lower value",0.95
same,normalized growth,"locus YKL048C, strain ELM1, stronger effect = lower value",0.97
same,normalized growth,"locus YKL067W, strain YNK1, stronger effect = lower value",0.914
same,normalized growth,"locus YKL101W, strain HSL1, stronger effect = lower value",0.957
same,normalized growth,"locus YKL193C, strain SDS22, stronger effect = lower value",0.972
same,normalized growth,"locus YKL203C, strain TOR2, stronger effect = lower value",1.04
same,normalized growth,"locus YLR113W, strain HOG1, stronger effect = lower value",0.885
same,normalized growth,"locus YLR133W, strain CKI1, stronger effect = lower value",0.954
same,normalized growth,"locus YLR403W, strain SFP1, stronger effect = lower value",0.999
same,normalized growth,"locus YML070W, strain DAK1, stronger effect = lower value",0.972
same,normalized growth,"locus YMR001C, strain CDC5, stronger effect = lower value",0.971
same,normalized growth,"locus YMR205C, strain PFK2 (second series), stronger effect = lower value",0.944
same,normalized growth,"locus YMR277W, strain FCP1, stronger effect = lower value",0.965
same,normalized growth,"locus YNL006W, strain LST8, stronger effect = lower value",0.968
same,normalized growth,"locus YNL020C, strain ARK1, stronger effect = lower value",0.949
same,normalized growth,"locus YNL161W, strain CBK1, stronger effect = lower value",0.973
same,normalized growth,"locus YNL183C, strain NPR1, stronger effect = lower value",0.969
same,normalized growth,"locus YNL207W, strain RIO2, stronger effect = lower value",0.966
same,normalized growth,"locus YNL222W, strain SSU72, stronger effect = lower value",0.948
same,normalized growth,"locus YNL307C, strain MCK1 (second series), stronger effect = lower value",0.945
same,normalized growth,"locus YOL078W, strain AVO1, stronger effect = lower value",0.966
same,normalized growth,"locus YOL136C, strain PFK27, stronger effect = lower value",0.972
same,normalized growth,"locus YOR061W, strain CKA2, stronger effect = lower value",0.938
same,normalized growth,"locus YOR119C, strain RIO1, stronger effect = lower value",0.98
same,normalized growth,"locus YOR231W, strain MKK1, stronger effect = lower value",0.976
same,normalized growth,"locus YOR329C, strain SCD5, stronger effect = lower value",0.977
same,normalized growth,"locus YPL031C, strain PHO85, stronger effect = lower value",0.94
same,normalized growth,"locus YPL153C, strain RAD53, stronger effect = lower value",0.946
same,normalized growth,"locus YPL204W, strain HRR25, stronger effect = lower value",0.934
same,normalized growth,"locus YPL209C, strain IPL1, stronger effect = lower value",0.976
same,normalized growth,"locus YPL256C, strain CLN2, stronger effect = lower value",0.955
same,normalized growth,"locus YPR025C, strain CCL1, stronger effect = lower value",0.97
same,normalized growth,"locus YPR106W, strain ISR1, stronger effect = lower value",0.979
same,normalized growth,"locus YPR111W, strain DBF20, stronger effect = lower value",0.954
same,normalized growth,"strain NNK1, stronger effect = lower value",0.974
same,normalized growth,"strain TSCII, stronger effect = lower value",0.963
